We go through five compounds from PubChem BioAssay.

The structures appear in SMILES notation. Records with an inconclusive call do not appear. Activity calls are given as the source filed them.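 How the source made its calls, unless noted: active means efflux inhibition above 0.42, the validation set average plus 4 SD; inconclusive means no clear call, values can overlap the other calls; inactive means the rest.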

The nature of experiment [1]: yeast TOR pathway RPL19A-GFP modulators, primary screen, cell-based, S. cerevisiae, multiplex flow cytometry (AID 1862; in the data active means percent of DMSO control GFP below about 86%;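 further: lower values mimic rapamycin by blocking the RPL19A rise seen in DMSO cells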). The conditions noted are these: S. cerevisiae RPL19A-GFP strain, flow cytometry fluorescence, 3 h; at 10 µM; stronger effect = lower value.
The nature of experiment [2]: modulators of MEP2-GFP levels in yeast, primary screen, S. cerevisiae, multiplex flow cytometry (AID 1867;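 active means GFP response, as percent of the DMSO control, above the screen-wide mean plus 3 SD, about 139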;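 further: median GFP channel fluorescence of barcode-gated MEP2-GFP cells measured by flow cytometry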). The conditions noted are these: S. cerevisiae MEP2-GFP strain, 3 h, at 10 µM, stronger effect = higher value, 100% means same as DMSO wells.
The nature of experiment [3]: modulators of CIT2-GFP expression in yeast, primary screen, S. cerevisiae, GFP fusion, multiplex flow cytometry (AID 1870;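 active means percent response above a set limit, the screen-wide mean plus 3 SD, cut at about 130% in these data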;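 further: barcoded CIT2-GFP strain pooled with four other GFP strains with rapamycin as positive control; median GFP fluorescence per well over plate mean of DMSO wells so 100% = DMSO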). The conditions noted are these: 3 h, at 10 µM, stronger effect = higher value.
A short description of experiment [4]: modulators of LAP4-GFP expression in yeast, primary screen, S. cerevisiae, multiplex flow cytometry (AID 1873;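 active means GFP signal, as percent of the solvent control, above the screen mean plus 3 SD, about 149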). The conditions noted are these: 3 h, at 10 µM, stronger effect = higher value.
Experiment [5] in a line: modulators of AGP1-GFP expression in yeast TOR pathway, primary screen, cell-based, multiplex flow cytometry, S. cerevisiae (AID 1887;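 active means GFP signal above the screen-wide mean plus 3 SD, that is over about 124.5% of the solvent control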;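 further: AGP1-GFP fusion strain of S. cerevisiae within a five-strain barcoded multiplex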). The note with it: 3 h, at 10 µM, stronger effect = higher value.
Experiment [6] in a line: inhibitors of CD8+ T cell-vesicle binding, pilot screen, LFA-1/ICAM-1 modulator project, MLPCN validation set, flow cytometry (AID 2523;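 active means response below a set limit, under 55% cells CD8-positive and vesicle-bound, and CD8 cells' 90th-percentile brightness under 279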;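 on vesicle binding response: mean PE anti-B7-1 fluorescence of CD8+ cells relative to row control; 100% = QL9-loaded vesicles with DMSO vehicle in the same plate row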). The note with it: 2C mouse CD8+ T cells, at 7 µM, stronger effect = lower value; double positive events: measured here: CD8+/vesicle+ event percentage.
Experiment [7] has as its target Integrin beta-1 (Homo sapiens) + Integrin alpha-4 (Homo sapiens) (UniProt P13612+P05556). Kind of experiment: inhibition of HUTS-21 binding to VLA-4, pilot screen, VLA-4 allosteric modulator project, U937 cells, HUTS-21 mAb, flow cytometry, validation set (AID 2674;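 active means inhibition above 50%, about 3 SD of the validation set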;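 further: antibody binding induced by the VLA-4 ligand LDV present at three times its Kd; 0% = LDV ligand with antibody and no compound and 100% = antibody without LDV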). The note with it: HUTS-21 LIBS mAb binding, at 6.7 µM, stronger effect = higher value, binding induced by LDV ligand.

Experiment [8] in a line: superoxide lowering in aged yeast cells, pilot screen, validation compound set (AID 2706;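 active means superoxide response below 65% of plate, a cut near 3 SD across the whole screen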;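 further: yeast exposed to compound for one week at 30 degrees C before staining; 100% = mean of all compound wells on the same plate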). The note with it: S. cerevisiae aging, superoxide DHE fluorescence; at 10 µM, stronger effect = lower value.
Experiment [9] concerns the target Beta-adrenergic receptor kinase 1 (Homo sapiens) (UniProt P25098). The experiment can be described thus: GRK2 binders displacing RNA aptamer, biochemical, validation, human GRK2, bead flow cytometry (AID 488806;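 active means aptamer binding inhibition above 30%, about 3 SD of noise from non-fluorescent compounds; inactive means inhibition at or below 30%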). The note with it: bead-bound GRK2, FAM-aptamer displacement, at 10 µM, stronger effect = higher value.
Experiment [10] is described as follows: yeast V-ATPase proton transport modulators, S. cerevisiae, pHLuorin, HTS validation (AID 504600; in the data active means response above about 15%;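 further: plate controls were DMSO for no effect and reference compound for full effect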). The note with it: S. cerevisiae pHLuorin cytosolic pH, at 10 µM, stronger effect = higher value.
Experiment [11] deals with anti-desmoglein-3 scFv antibody binding to human DSG3. Kind of experiment: inhibitors of anti-DSG3 scFv binding to DSG3, pilot screen, biochemical, validation compound set, bead-based, flow cytometry (AID 588368;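 active means binding below the plate cutoff, the plate median minus 3 SD, with a reading above zero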;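 further: signal is the median channel fluorescence of bead-bound GFP antibody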). The conditions noted are these: Protein G beads, DSG3-Fc, scFv-GFP binding, at 10 µM, stronger effect = lower value.
A short description of experiment [12]: inhibitors of fungal efflux pumps CDR1, CDR2, MDR1, pilot screen, validation compound set, multiplex, phenotypic (AID 588506).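 Further: Nile Red retained in cells so higher fluorescence means more efflux inhibition; 0 = negative control wells and 1 = enniatin B 25 µM full block.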 The conditions noted are these: S. cerevisiae pump-expressing triplex, Nile Red efflux flow cytometry; at 10 µM; stronger effect = higher value; the pumps come from Candida albicans.
Experiment [13] addresses ATP-binding cassette sub-family B member 6 (Homo sapiens) (UniProt Q9NP58). The experiment can be described thus: ABCB6 transporter inhibitors, pilot screen, K562-ABCB6 cells, flow cytometry, validation set (AID 588550;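 active means inhibition above the screen-wide mean plus 3 SD, about 51%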;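 further: 0% = DMSO wells and 100% = benzethonium chloride 70 µM positive control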). The note with it: K562-ABCB6 porphyrin accumulation, 1 h, at 10 µM, stronger effect = higher value.
A short description of experiment [14]: promoters of myeloid differentiation in arrested cells, primary screen, cell-based, GFP/MAC1 double positive, flow cytometry, validation set (AID 588685;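 active means differentiation response of at least 50%, scaled between solvent and reference control, from cells with both markers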;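 further: compound exposure lasts four days before antibody staining and flow analysis; 0% = DMSO wells and 100% = 5 µM fulvestrant positive control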). The conditions noted are these: ER-HoxA9 marrow cells, stronger effect = higher value, normalized: vehicle 0, fulvestrant 100.
Experiment [15] concerns the target AP-2 complex subunit beta (Homo sapiens) (UniProt P63010). Kind of experiment: inhibitors of arrestin peptide binding to AP2, pilot screen, biochemical, validation set, GST-AP2 beads, flow cytometry (AID 504541;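 active means inhibition above 54%, about 3 SD of non-fluorescent compounds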;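 further: AP2 carries R879A mutation and is captured from E. coli lysate; bead-bound FITC arrestin peptide fluorescence measuring arrestin peptide binding to AP2; 0% = DMSO wells and 100% = excess unlabeled arrestin peptide control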). The note with it: FITC arrestin peptide, at 10 µM, stronger effect = higher value, AP2 beta2 appendage fragment, R879A mutant.
For experiment [16], the target named is Beta-2 adrenergic receptor (Homo sapiens) (UniProt P07550). Kind of experiment: beta2AR agonists driving receptor internalization, pilot screen, cell-based, FAP fluorogen, flow cytometry, validation set (AID 504459;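 active means percent response above 42, roughly 3 SD of non-fluorescent test compounds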;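 further: agonist-driven loss of surface beta2AR via internalization measured by FAP dye flow cytometry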). The note with it: Am2.2-beta2AR cells, FAP surface receptor flow cytometry; at 10 µM; stronger effect = higher value.
Sequence of Beta-2 adrenergic receptor (Homo sapiens) (P07550 whole entry, looked up): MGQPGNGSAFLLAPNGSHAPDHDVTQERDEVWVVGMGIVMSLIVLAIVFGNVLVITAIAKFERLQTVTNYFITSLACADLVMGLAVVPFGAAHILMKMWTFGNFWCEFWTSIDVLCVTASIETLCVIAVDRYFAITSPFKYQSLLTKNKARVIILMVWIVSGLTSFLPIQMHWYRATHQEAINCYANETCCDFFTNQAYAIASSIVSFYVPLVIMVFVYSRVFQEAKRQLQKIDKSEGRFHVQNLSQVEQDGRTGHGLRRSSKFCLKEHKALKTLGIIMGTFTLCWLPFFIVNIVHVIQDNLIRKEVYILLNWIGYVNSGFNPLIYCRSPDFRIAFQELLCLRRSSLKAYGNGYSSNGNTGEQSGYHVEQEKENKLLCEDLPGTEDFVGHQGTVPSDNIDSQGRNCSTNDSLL

Sequence of ATP-binding cassette sub-family B member 6 (Homo sapiens) (Q9NP58 whole entry, looked up): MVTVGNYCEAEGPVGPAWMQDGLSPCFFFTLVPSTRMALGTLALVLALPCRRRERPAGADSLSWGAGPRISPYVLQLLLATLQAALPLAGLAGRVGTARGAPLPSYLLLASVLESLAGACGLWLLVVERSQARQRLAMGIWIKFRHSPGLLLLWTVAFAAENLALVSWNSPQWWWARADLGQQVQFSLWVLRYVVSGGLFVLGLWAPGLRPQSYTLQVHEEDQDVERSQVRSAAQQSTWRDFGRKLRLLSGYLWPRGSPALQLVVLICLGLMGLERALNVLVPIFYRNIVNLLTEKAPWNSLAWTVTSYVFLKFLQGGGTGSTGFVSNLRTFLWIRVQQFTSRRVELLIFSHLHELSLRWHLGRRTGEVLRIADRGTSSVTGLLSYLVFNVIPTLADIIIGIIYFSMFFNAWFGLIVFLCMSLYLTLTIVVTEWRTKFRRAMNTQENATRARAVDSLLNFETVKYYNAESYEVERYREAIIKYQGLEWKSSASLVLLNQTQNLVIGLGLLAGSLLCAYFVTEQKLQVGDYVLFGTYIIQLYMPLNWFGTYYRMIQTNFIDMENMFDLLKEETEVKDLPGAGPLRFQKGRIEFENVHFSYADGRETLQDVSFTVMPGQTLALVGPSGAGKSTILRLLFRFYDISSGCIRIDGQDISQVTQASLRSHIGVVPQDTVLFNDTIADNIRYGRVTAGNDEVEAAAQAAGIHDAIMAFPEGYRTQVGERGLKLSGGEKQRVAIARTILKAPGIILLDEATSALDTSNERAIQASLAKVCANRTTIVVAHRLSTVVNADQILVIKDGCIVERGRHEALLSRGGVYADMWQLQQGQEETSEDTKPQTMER
Sequence of AP-2 complex subunit beta (Homo sapiens) (P63010 whole entry, looked up, the tested form may be a part, one chain of several): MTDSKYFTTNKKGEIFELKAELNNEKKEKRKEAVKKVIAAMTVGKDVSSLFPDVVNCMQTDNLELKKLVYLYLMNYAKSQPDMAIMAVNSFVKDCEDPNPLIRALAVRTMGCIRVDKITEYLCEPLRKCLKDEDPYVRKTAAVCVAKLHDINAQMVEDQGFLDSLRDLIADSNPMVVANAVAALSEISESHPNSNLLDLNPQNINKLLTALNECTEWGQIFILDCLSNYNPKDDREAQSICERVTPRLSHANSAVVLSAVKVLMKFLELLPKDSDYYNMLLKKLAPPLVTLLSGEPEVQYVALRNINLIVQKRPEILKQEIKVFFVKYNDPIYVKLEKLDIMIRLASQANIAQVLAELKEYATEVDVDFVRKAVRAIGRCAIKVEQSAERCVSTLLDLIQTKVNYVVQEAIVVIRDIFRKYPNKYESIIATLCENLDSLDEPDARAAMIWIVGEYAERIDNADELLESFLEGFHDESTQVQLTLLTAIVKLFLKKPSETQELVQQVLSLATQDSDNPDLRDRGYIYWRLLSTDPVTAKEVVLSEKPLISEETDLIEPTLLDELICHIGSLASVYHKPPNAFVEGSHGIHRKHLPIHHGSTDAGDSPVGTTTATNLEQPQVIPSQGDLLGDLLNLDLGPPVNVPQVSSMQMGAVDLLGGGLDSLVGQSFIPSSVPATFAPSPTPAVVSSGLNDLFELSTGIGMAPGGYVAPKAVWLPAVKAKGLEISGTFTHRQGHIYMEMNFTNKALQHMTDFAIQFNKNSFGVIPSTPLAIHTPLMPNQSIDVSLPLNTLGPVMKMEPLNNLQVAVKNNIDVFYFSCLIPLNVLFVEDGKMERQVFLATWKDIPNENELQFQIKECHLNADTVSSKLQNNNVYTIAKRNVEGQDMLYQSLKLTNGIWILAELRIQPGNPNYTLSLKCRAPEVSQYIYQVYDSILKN
Sequence of Integrin beta-1 (Homo sapiens) + Integrin alpha-4 (Homo sapiens) (P05556 whole entry, looked up): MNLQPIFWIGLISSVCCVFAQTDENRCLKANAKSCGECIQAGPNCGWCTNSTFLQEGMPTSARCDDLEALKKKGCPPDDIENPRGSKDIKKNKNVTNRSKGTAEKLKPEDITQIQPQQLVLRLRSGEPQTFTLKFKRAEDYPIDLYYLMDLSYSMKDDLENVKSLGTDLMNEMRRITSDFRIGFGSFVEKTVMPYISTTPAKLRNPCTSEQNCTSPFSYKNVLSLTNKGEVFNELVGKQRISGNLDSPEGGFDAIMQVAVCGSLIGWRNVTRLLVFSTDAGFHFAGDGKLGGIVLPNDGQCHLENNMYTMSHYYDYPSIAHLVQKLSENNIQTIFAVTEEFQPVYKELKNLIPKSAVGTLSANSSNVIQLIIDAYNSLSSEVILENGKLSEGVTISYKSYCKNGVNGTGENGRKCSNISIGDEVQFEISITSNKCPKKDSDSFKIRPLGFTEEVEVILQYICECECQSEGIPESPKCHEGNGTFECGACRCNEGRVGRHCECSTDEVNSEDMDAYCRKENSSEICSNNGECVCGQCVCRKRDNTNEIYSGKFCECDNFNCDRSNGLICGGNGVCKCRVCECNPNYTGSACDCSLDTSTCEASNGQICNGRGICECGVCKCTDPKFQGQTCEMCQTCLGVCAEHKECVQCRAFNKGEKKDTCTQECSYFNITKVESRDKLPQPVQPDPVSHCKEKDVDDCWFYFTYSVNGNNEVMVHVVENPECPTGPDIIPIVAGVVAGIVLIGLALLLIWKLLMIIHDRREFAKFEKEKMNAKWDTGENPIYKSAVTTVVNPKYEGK
Sequence of Integrin beta-1 (Homo sapiens) + Integrin alpha-4 (Homo sapiens) (P13612 whole entry, looked up): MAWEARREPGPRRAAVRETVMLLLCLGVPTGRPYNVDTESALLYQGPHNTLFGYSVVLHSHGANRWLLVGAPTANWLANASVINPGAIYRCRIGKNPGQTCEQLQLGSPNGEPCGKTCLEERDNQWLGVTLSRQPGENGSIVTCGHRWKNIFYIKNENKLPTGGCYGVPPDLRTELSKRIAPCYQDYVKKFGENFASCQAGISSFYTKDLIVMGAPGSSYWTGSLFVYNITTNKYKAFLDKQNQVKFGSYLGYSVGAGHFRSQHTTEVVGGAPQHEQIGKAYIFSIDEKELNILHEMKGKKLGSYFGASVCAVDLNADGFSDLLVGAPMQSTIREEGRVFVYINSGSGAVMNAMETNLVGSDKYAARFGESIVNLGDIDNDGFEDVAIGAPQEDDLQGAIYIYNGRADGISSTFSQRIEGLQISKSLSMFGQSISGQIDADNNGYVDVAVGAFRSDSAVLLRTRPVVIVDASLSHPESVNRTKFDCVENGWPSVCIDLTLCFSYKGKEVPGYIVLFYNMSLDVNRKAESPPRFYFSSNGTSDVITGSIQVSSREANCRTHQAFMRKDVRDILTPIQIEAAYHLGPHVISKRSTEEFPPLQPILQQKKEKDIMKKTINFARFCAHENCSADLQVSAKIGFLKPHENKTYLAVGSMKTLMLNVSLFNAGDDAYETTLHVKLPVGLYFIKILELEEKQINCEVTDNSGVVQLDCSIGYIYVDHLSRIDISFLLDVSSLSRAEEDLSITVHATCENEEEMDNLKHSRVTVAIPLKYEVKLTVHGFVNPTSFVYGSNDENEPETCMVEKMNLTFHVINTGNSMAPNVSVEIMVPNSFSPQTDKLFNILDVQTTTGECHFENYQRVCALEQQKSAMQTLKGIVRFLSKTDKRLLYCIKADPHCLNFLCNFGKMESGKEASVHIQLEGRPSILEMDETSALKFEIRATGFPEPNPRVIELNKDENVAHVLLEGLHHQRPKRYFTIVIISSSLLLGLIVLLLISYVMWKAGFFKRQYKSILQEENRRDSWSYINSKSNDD
Sequence of Beta-adrenergic receptor kinase 1 (Homo sapiens) (P25098 whole entry, looked up): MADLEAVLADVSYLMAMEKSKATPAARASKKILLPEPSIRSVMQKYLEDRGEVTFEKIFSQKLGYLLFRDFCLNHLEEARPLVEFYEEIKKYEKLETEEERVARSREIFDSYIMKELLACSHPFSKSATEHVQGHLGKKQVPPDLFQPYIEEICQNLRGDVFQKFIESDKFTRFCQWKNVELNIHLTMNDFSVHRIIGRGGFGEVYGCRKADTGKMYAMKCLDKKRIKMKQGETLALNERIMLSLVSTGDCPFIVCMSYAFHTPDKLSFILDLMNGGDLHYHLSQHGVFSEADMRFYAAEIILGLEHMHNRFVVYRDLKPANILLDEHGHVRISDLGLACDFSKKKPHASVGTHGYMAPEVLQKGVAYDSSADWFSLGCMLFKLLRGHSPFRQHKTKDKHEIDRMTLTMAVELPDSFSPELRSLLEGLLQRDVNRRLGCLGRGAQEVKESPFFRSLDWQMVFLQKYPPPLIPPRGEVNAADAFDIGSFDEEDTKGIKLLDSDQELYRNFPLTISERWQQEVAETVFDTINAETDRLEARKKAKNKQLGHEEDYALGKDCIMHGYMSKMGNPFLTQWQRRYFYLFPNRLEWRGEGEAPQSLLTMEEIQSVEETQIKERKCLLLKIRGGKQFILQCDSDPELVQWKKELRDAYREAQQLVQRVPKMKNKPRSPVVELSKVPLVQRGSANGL

As to `CCCC(=O)Nc1ccc(OCC(O)CNC(C)C)c(C(C)=O)c1` (centres undefined), the percent of DMSO control GFP in experiment [1] is 99% (inactive). Also, the values for the GFP response vs DMSO in experiment [2] and in experiment [4] were 101% (inactive) and 106% (inactive), respectively. In addition, the percent response of DMSO control in experiment [3] was 100% (inactive). In experiment [5], the GFP response, % of DMSO is 99.2% (inactive). Also, the double positive events in experiment [6] stood at 59.8%. In experiment [6], the vesicle binding response is 2400% (inactive). Further, the inhibition in [7] was -24.6% (inactive); in experiment [13], -3% (inactive). Moreover, the superoxide response (% of plate) in experiment [8] is 106% (inactive). Besides, the aptamer binding inhibition in experiment [9] is -5% (inactive). Also, in [10], the response was -0.74% (inactive). The binding (% of control) in [11] is 200% (inactive). Besides, in [12], the efflux inhibition (fraction of control) was -0.57 (inactive). Besides, the differentiation response in experiment [14] was 11.1% (inactive).

On to `COCCOC(=O)c1c(C)oc2ccc(OCc3cc(C(=O)OC)oc3C)cc12`, for which the percent of DMSO control GFP in [1] was 97.6% (inactive). The values for the GFP response vs DMSO in [2] and in [4] were 102% (inactive) and 101% (inactive), respectively. Further, the percent response of DMSO control in [3] was 93.9% (inactive). In addition, in experiment [5], the GFP response, % of DMSO is 98.1% (inactive). The double positive events in [6] is 52.6%. Besides, the vesicle binding response in experiment [6] is 202% (inactive). In addition, the inhibition in [7] was 10.9% (inactive); in [15], -4.42% (inactive); in experiment [13], 4% (inactive). Moreover, the superoxide response (% of plate) in experiment [8] is 93.4% (inactive). Besides, in experiment [9], the aptamer binding inhibition is 0% (inactive). Also, the response in [10] was 26.8% (active). Besides, the binding (% of control) in [11] was 98.7% (inactive). In addition, the efflux inhibition (fraction of control) in experiment [12] is 0.06 (inactive). Moreover, the differentiation response in [14] was -11.5% (inactive).

Take `O=C(CCCN1CCC(O)(c2ccc(Cl)cc2)CC1)c1ccc(F)cc1`: in [1], the percent of DMSO control GFP is 101% (inactive). The GFP response vs DMSO in experiment [2] is 99.3% (inactive); in experiment [4], 86.8% (inactive). Besides, the percent response of DMSO control in [3] is 91.9% (inactive). For the same compound, the GFP response, % of DMSO in [5] was 93.7% (inactive). The double positive events in experiment [6] was determined as 62.6%. In addition, the vesicle binding response in [6] is 48.6% (inactive). Also, the inhibition in experiment [7] is 9.92% (inactive); in [15], 13.3% (inactive); in [13], 21% (inactive). In addition, the aptamer binding inhibition in [9] is -3% (inactive). Besides, the response in experiment [16] was -2.5% (inactive); in [10], -1.24% (inactive). In addition, the binding (% of control) in experiment [11] was 105% (inactive). Moreover, in experiment [12], the efflux inhibition (fraction of control) was 0.27 (inactive). Besides, in [14], the differentiation response was 15.9% (inactive).

As to `C/C(=N/N1CCN(Cc2cccc3ccccc23)CC1)c1cccnc1`, in [1], the percent of DMSO control GFP was 101% (inactive). Further, the figures for the GFP response vs DMSO in [2] and in experiment [4] were 102% (inactive) and 99.4% (inactive), respectively. For the same compound, the percent response of DMSO control in experiment [3] was 98.8% (inactive). Besides, in [5], the GFP response, % of DMSO is 96.6% (inactive). The double positive events in experiment [6] was 58.2%. In experiment [6], the vesicle binding response was 182% (inactive). Further, the inhibition in [7] is -1.17% (inactive); in experiment [15], 6.25% (inactive); in [13], 5% (inactive). Besides, the superoxide response (% of plate) in experiment [8] is 102% (inactive). Besides, the aptamer binding inhibition in [9] was 1% (inactive). For the same compound, in [10], the response is -3.49% (inactive). For the same compound, the binding (% of control) in experiment [11] was 100% (inactive). In addition, in [12], the efflux inhibition (fraction of control) is 0.25 (inactive). Moreover, the differentiation response in [14] is 9.49% (inactive).

As to `CCOC(=O)[C@H](CCc1ccccc1)N[C@@H](C)C(=O)N1CCC[C@H]1C(=O)O`, the percent of DMSO control GFP in experiment [1] was 102% (inactive). Also, the GFP response vs DMSO was 98.3% (inactive) in experiment [2] and 98.6% (inactive) in experiment [4]. Besides, in experiment [3], the percent response of DMSO control is 93.1% (inactive). In addition, in experiment [5], the GFP response, % of DMSO was 96.4% (inactive). In experiment [6], this compound registered a double positive events of 64.3%. Further, in [6], the vesicle binding response is 171% (inactive). The inhibition was -5.64% (inactive) in [7], 61% (active) in [15] and 3% (inactive) in experiment [13]. The aptamer binding inhibition in [9] was 13% (inactive). For the same compound, the figures for the response in experiment [16] and in experiment [10] were -2.62% (inactive) and -5.12% (inactive), respectively. Besides, the binding (% of control) in experiment [11] is 95.3% (inactive). Moreover, in experiment [12], the efflux inhibition (fraction of control) was 0.46 (active). Moreover, the differentiation response in experiment [14] is 25.7% (inactive).
